Data on 8 molecules can be found in PubChem BioAssay (NCI).

The panel holds about 79,000 compounds, 15% with a hit somewhere; the sample as a whole holds those more often. Values without a mark were called inactive. Activity calls are given as the source filed them. Cut-off read from the data, not from the text of the source: active = growth inhibition above about 70%; inactive = the rest.

A short description of the assay: NCI Yeast Anticancer Drug Screen. Data for the mgt1 strain (AID 153). To be noted: S. cerevisiae mgt1 mutant growth inhibition, stronger effect = higher value. The protocol:
Growth inhibition of yeast strains with defined genetic alterations is measured as a screen for potential anti-cancer activity. Selected strains with alterations in DNA damage repair or cell cycle control were exposed to compounds and growth inhibition was measured relative to vehicle treated controls. The strain used in this assay is mgt1

For the molecule `CCCC/C=C1\CCC(CN2CCCC2)C1=O` (stereo not given), the growth inhibition is 21% (at 1.2 µM); 21% (at 3.7 µM); 39% (at 11.0 µM); 62% (at 33.0 µM); 95% (active) (at 100.0 µM).

With `S=C1N(c2ccc(Cl)cc2)C2=C(N=Nc3ccccc3)C(=Nc3ccccc3S2)N1c1ccccn1`, the growth inhibition reads like this: (at 1.2 µM) 13%; (at 3.7 µM) 15%; (at 11.0 µM) 66%; (at 33.0 µM) 99% (active); (at 100.0 µM) 99% (active).

In the case of `CC1=COC2=C(C)C(=O)C(=O)c3c(C)ccc1c32`, the growth inhibition (at 1.2 µM) was 41%; the growth inhibition (at 3.7 µM) is 28%; the growth inhibition (at 11.0 µM) was 37%; the growth inhibition (at 33.0 µM) is 89% (active); the growth inhibition (at 100.0 µM) was 94% (active).

Take `Cc1c2c(nc3ccccc13)C(=O)c1cccnc1C2=O`: the growth inhibition was 1% (at 1.2 µM); -1% (at 3.7 µM); -10% (at 11.0 µM); 13% (at 33.0 µM); 78% (active) (at 100.0 µM).

For the molecule `c1c[nH]c(CN2CCN(Cc3ncc[nH]3)CC2)n1`, the growth inhibition is -6% (at 1.2 µM); 2% (at 3.7 µM); 96% (active) (at 11.0 µM); 97% (active) (at 33.0 µM); 99% (active) (at 100.0 µM).

On to `CC(C)Cc1ncc(CCCN=C(N)N)[nH]c1=O`, for which the growth inhibition reads like this: (at 1.2 µM) -2%; (at 3.7 µM) -5%; (at 11.0 µM) -3%; (at 33.0 µM) -6%; (at 100.0 µM) -6%.

As for `Nc1ccc(S(=O)(=O)Nc2nc3c(c(=O)[nH]2)CCCC3)cc1`, the growth inhibition reads like this: (at 1.2 µM) 2%; (at 3.7 µM) 0%; (at 11.0 µM) 50%; (at 33.0 µM) 98% (active); (at 100.0 µM) 99% (active).

For the molecule `Cc1cc(C)c(S(=O)(=O)c2ccc(Cl)cc2)c(C)c1`, the growth inhibition (at 1.2 µM) was -7%; the growth inhibition (at 3.7 µM) was -8%; the growth inhibition (at 11.0 µM) was -14%; the growth inhibition (at 33.0 µM) is -13%; the growth inhibition (at 100.0 µM) was -3%.
